# Data from PubChem BioAssay (NCI).
# This is part of a sample that, as a whole, favours compounds with a hit. Of some 83,000 tested, about 20% had one in any assay.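 The test compound was applied at a single concentration to cells in 96-well plates for 48 hours, and percent growth was recorded.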 The source made the active and inactive calls. Rule for the calls: active = growth percent below 10; inactive = the rest.
# System: MDA-MB-468 breast
# Experiment: NCI-60 one-dose screen, 48 h (100 = growth as untreated, 0 = no growth, -100 = all killed)
# Details: 10 µM unless noted
row,SMILES,growth
1,CC1(C)NCCC[C@]2(C)[C@H]3CC=C4[C@@H]5C[C@](C)(COC(=O)c6ccccc6C(=O)O)CC[C@]5(C)CC[C@@]4(C)[C@]3(C)CC[C@@H]12,29.5% (inactive)
2,COc1ccc(/C=C/C(=C/c2c(O)[nH]c3cc(Br)ccc23)N=O)cc1,114% (inactive)
3,CCOC(=O)/C(=C\c1ccccc1Cl)P(=O)(OCC)OCC,43.5% (inactive)
4,COc1cc2c(cc1OC(C)=O)C(=O)CCCC2,76.8% (inactive)
5,C#C[C@]1(O)CC[C@H]2[C@@H]3CC=C4c5sc(Nc6ncccc6C)nc5CC[C@]4(C)[C@H]3CC[C@@]21C,-8.36% (active)
6,CCCCCCCCOC(=O)CC[C@@H](C)[C@H]1CC[C@H]2[C@@H]3[C@H](OC(=O)CCN)C[C@@H]4C[C@H](OC(=O)CCN)CC[C@]4(C)[C@H]3C[C@H](OC(=O)CCN)[C@]12C,3.95% (active)
7,O=C(c1ccccc1)C(CN1CCCCC1)c1ccccc1 (stereo not given),-29.1% (active)
8,Cc1cc(Nc2ccc(F)cc2)nc(N2CCN(c3ccnc4cc(Cl)ccc34)CC2)n1,17.6% (inactive)
9,Brc1cccc(/C=N/Nc2nc(N/N=C/c3cccc(Br)c3)nc(N3CCOCC3)n2)c1,1.09% (active)
10,OCCN1CCN(c2nc(Nc3ccc(-c4nc5ccccc5[nH]4)cc3)c3cn[nH]c3n2)CC1,-82.3% (active)
11,Nc1ncncc1-c1ccc(F)cc1,105% (inactive)
12,C(=C(\C1=NCCN1)n1cnc2ccccc21)/c1ccc2ccccc2c1,26.2% (inactive)
13,CC(C)(C)CC(C)(C)Nc1c(-c2ccc3c(c2)OCO3)nc2cnccn12,95.2% (inactive)
14,C=C(C)[C@@H]1CC[C@]2(C(=O)NCCNCCN)CC[C@]3(C)[C@H](CC[C@@H]4[C@@]5(C)C/C(=C/c6ccncc6)C(=O)C(C)(C)[C@@H]5CC[C@]43C)[C@@H]12,80.3% (inactive)
15,O=c1[nH]c(-c2ccccn2)nc2sc3c(c12)CCCCCC3,37.8% (inactive)
16,O=C(Nc1cccc2[nH]c(C(F)(F)F)nc12)c1ccc(Br)cc1F,11.9% (inactive)
17,CCN1C(=O)N(CC)C2C1NN=c1s/c(=C\c3cnc(C)n3C)c(=O)n12 (stereo not given),-12.2% (active)
18,N#Cc1c(Nc2ccccc2)nc2n(c1=O)-c1ccccc1Sc1ccccc1-2,72.8% (inactive)
19,CCOC(=O)C1=NN(c2ccccc2)C(=O)/C1=C\N1C(=O)/C(=C/c2cccc(O)c2)SC1=S,106% (inactive)
20,CCNCc1c(-c2cccc(OC(F)(F)F)c2)[nH]c2ccc(N3CCCC3)cc2c1=O,36.6% (inactive)

row,SMILES,growth
1,NCCCCCNc1noc(Cc2c[nH]c3cc(Br)ccc23)n1,4.11% (active)
2,C[C@@H]1CC[C@@H]2[C@@H]1[C@H](OC(=O)/C=C/c1ccccc1)[C@]1(CCCOCCOCCOCCOC(=O)CCCC[C@@H]3SC[C@@H]4NC(=O)N[C@@H]43)C[C@@H](OC(=O)CO)[C@@]2(C)O1,111% (inactive)
3,COc1ccc2[nH]cc(-c3nc(N)nnc3-c3cn(C)c4ccc(Br)cc34)c2c1,-31.3% (active)
4,Cc1nc(N)sc1-c1ccnc(Nc2ccc(N3CCOCC3)cc2)n1,34.1% (inactive)
5,Cc1c(C(=O)Nc2nc(-c3ccccc3)cs2)nnn1-c1ccccc1Br,-1.78% [50 µM] (active)
6,CC1c2ccccc2-c2ccccc2N1C (stereo not given),103% (inactive)
7,CC1CCc2c(C(=O)Nc3ncc(Cc4cccc([N+](=O)[O-])c4)s3)csc2C1 (stereo not given),12.3% (inactive)
8,COc1ccc(/C=C2/CCc3cc4ccc(OC)cc4[o+]c32)c(O)c1,97.1% (inactive)
9,Cc1c(C)n(CC(O)CNC2CCCCC2C)c2ccccc12 (stereo not given),-33.8% (active)
10,O=C(COCc1c(-c2ccccc2)no[n+]1[O-])Nc1nc(-c2ccc(Cl)cc2)cs1,100% (inactive)
11,COc1cc(CSc2nc3ccc(C)cc3c(=O)n2-c2ccccc2)cc(OC)c1OC,-8.37% (active)
12,COc1ccc(C2CC(=O)c3c(O)cc(OC4OC(COC5OC(C)C(O)C(O)C5O)C(O)C(O)C4O)cc3O2)cc1O (stereo not given),96.9% (inactive)
13,O=C(/C=C(/C=C/c1ccc2[nH]ccc2c1)OB(F)F)/C=C/c1ccc2[nH]ccc2c1,-57% (active)
14,O=C(/C=C\c1ccc2ccccc2n1)c1cc(Cl)ccc1O,107% (inactive)
15,COc1cc(C2CC(c3ccc(Cl)cc3)=NN2c2ccc(Cl)cc2)cc(OC)c1OC (stereo not given),100% (inactive)
16,O=C1CC2c3cc(-c4cc5ccccc5o4)ccc3CCN2C(=O)N1c1ccccc1 (stereo not given),88.4% (inactive)
17,C=CCN1C(=O)[C@]2(SC1=S)[C@H](c1cccc(Cl)c1)CN(C)[C@]21C(=O)NC2C=CC(Cl)=C[C@H]21 (stereo not given in full),27% (inactive)
18,O=c1c2cccc(F)c2sc2c(NCCCNCCO)nc3ccccc3c12,-18.3% (active)
19,COC(=O)[C@]12CC[C@@H](C(C)=O)[C@@H]1[C@H]1CC[C@@H]3[C@@]4(C)C/C(=C/c5cccnc5)C(=O)C(C)(C)[C@@H]4CC[C@@]3(C)[C@]1(C)CC2,55.7% (inactive)
20,O=C1Nc2cc(Cl)ccc2/C1=C\c1ccc(OCc2ccc([N+](=O)[O-])cc2)cc1,52% (inactive)
